The structures appear in SMILES notation.

Test systems include CDK2; CDK3; CDK4-cyclinD1; CDK4-cyclinD3; CDK4; CDK5; CDK7; CDK8; CDK9; CDKL1; CDKL2; CDKL3; CDKL5; CHEK1; CHEK2; CIT; CLK1; CLK2; CLK3; CLK4.
Common to all, as to settings: concentration: 1 μM, replicates: in singlicate; n = 1
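Note: KINOMEscan kinase panel screen.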

Turning to `CN1c2ccc(-c3ccc(C(=O)NCCO)cc3)cc2-c2[nH]ncc2S1(=O)=O`, the “%Inh” value in the test on CDK2 is 2%; in the test with CDK3 it was 0%; in the test with CDK4-cyclinD1, 20%; with CDK4-cyclinD3, 12%; in the test on CDK4 it was 0%; with CDK5, 0%. The “%Inh” value in the test on CDK7 stood at 32%; with CDK8, 0%; in the test with CDK9 it was 0%; with CDKL1 it was 22%; in the test with CDKL2, 0%; in the test with CDKL3 it was 1%. Also, the “%Inh” value in the test on CDKL5 is reported as 0%; in the test on CHEK1 it was 0%; with CHEK2, 65%; in the test with CIT, 2%; in the test with CLK1, 44%; with CLK2 it was 86%. The “%Inh” value is given as 25% with CLK3 and 40% in the test with CLK4.

As to `Fc1cccc(COc2ccc(Nc3ncnc4cc[nH]c34)cc2Cl)c1`, the “%Inh” value in the test with CDK2 came out at 11%; with CDK3, 6%; in the test with CDK4-cyclinD1, 6%; with CDK4-cyclinD3 it was 10%; in the test with CDK4 it was 0%; in the test on CDK5, 21%. The “%Inh” value stood at 17% with CDK7; 8% in the test on CDK8; 11% with CDK9; 2% in the test with CDKL1; 14% in the test on CDKL2; 11% with CDKL3. Further, the “%Inh” value in the test with CDKL5 is listed as 15%; in the test on CHEK1, 10%; with CHEK2, 13%; in the test on CIT it was 19%; in the test on CLK1, 7%; in the test with CLK2, 16%. Besides, the entries for the “%Inh” value in the test on CLK3 and in the test on CLK4 were 10% and 0%, respectively.

As for `COc1ccc(Nc2nccc(N3CCC(NC(=O)Nc4ccc5c(c4)OCO5)C3)n2)cc1` (centres unmarked) [GSK1379745], the “%Inh” value with CDK2 amounted to 73%; in the test with CDK3, 2%; in the test on CDK4-cyclinD1, 42%; in the test with CDK4-cyclinD3 it was 0%; in the test on CDK4, 32%; in the test on CDK5, 2%. Further, the “%Inh” value is 0% with CDK7; 46% in the test with CDK8; 0% in the test on CDK9; 1% in the test with CDKL1; 8% with CDKL2; 0% in the test with CDKL3. For the same molecule, the “%Inh” value in the test with CDKL5 is 0%; in the test with CHEK1, 1%; with CHEK2, 0%; in the test with CIT, 0%; in the test with CLK1, 15%; in the test on CLK2, 1%. In addition, the “%Inh” value stood at 9% with CLK3 and 19% in the test with CLK4.

As to `Cn1ccc2ncnc(Oc3ccc(NC(=O)Nc4cccnc4)c(Cl)c3)c21`, the “%Inh” value in the test on CDK2 is given as 0%; in the test on CDK3, 0%; in the test with CDK4-cyclinD1, 0%; in the test with CDK4-cyclinD3 it was 0%; with CDK4 it was 0%; in the test on CDK5, 4%. The “%Inh” value in the test with CDK7 was 7%; in the test with CDK8 it was 0%; with CDK9 it was 2%; with CDKL1, 8%; in the test with CDKL2, 3%; in the test with CDKL3 it was 13%. Also, the “%Inh” value in the test on CDKL5 was 14%; with CHEK1, 0%; with CHEK2 it was 9%; in the test with CIT, 5%; in the test on CLK1 it was 0%; with CLK2, 5%. For the same molecule, the “%Inh” value in the test with CLK3 is given as 4%; in the test with CLK4, 32%.

Consider `FC(F)(F)c1cc(Nc2nccc(-c3c(-c4ccc(Cl)cc4)nn4ncccc34)n2)ccc1Cl` [GW829351], for which the “%Inh” value in the test on CDK2 came to 0%; in the test with CDK3 it was 34%; with CDK4-cyclinD1, 0%; with CDK4-cyclinD3, 0%; in the test on CDK4 it was 0%; with CDK5, 0%. The “%Inh” value is listed as 0% in the test with CDK7; 58% in the test on CDK8; 0% with CDK9; 0% in the test with CDKL1; 28% with CDKL2; 0% in the test on CDKL3. Further, the “%Inh” value came out at 0% with CDKL5; 0% in the test with CHEK1; 4% in the test on CHEK2; 17% in the test on CIT; 0% with CLK1; 22% in the test on CLK2. For the same molecule, the “%Inh” value in the test with CLK3 and in the test on CLK4 was 0% each time.

`CCc1nc(-c2cccc(N(C)S(=O)(=O)c3ccccc3)c2)c(-c2ccnc(Nc3ccc(N4CCN(C(C)=O)CC4)nc3)n2)s1` [GSK1645895]: the “%Inh” value came to 0% in the test on CDK2; 0% with CDK3; 0% in the test with CDK4-cyclinD1; 3% with CDK4-cyclinD3; 0% in the test on CDK4; 0% in the test on CDK5. Moreover, the “%Inh” value with CDK7 was found to be 0%; with CDK8, 0%; in the test on CDK9, 15%; in the test with CDKL1, 1%; with CDKL2, 47%; in the test on CDKL3, 0%. The “%Inh” value in the test on CDKL5 is reported as 4%; in the test with CHEK1, 7%; in the test on CHEK2, 0%; in the test on CIT it was 31%; in the test with CLK1, 25%; with CLK2, 12%. Also, the “%Inh” value is 27% with CLK3 and 0% with CLK4.

Regarding `Cn1cc(-c2ccc3c(c2)CCN3C(=O)Cc2cccc(C(F)(F)F)c2)c2c(N)ncnc21` [GSK2606414], the “%Inh” value stood at 0% with CDK2; 0% in the test with CDK3; 0% in the test with CDK4-cyclinD1; 0% in the test on CDK4-cyclinD3; 6% in the test with CDK4; 0% in the test on CDK5. Further, the “%Inh” value in the test with CDK7 was determined as 0%; with CDK8, 34%; in the test on CDK9, 0%; in the test on CDKL1, 0%; with CDKL2, 15%; in the test on CDKL3, 0%. Further, the “%Inh” value is given as 0% in the test on CDKL5; 19% in the test with CHEK1; 0% with CHEK2; 11% in the test on CIT; 22% in the test with CLK1; 0% in the test with CLK2. Besides, the entries for the “%Inh” value in the test on CLK3 and with CLK4 were 0% and 19%, respectively.

With `Oc1ccc2ncnc(Nc3ccc(OCc4ccccc4)cc3)c2c1` [GI262866], the “%Inh” value with CDK2 is listed as 0%; in the test on CDK3, 22%; in the test with CDK4-cyclinD1 it was 0%; with CDK4-cyclinD3, 0%; in the test on CDK4, 16%; with CDK5, 0%. Also, the “%Inh” value was determined as 0% in the test on CDK7; 21% with CDK8; 0% with CDK9; 0% with CDKL1; 0% in the test with CDKL2; 0% in the test on CDKL3. Further, the “%Inh” value with CDKL5 stood at 7%; with CHEK1, 8%; with CHEK2, 23%; in the test with CIT it was 0%; in the test with CLK1, 37%; in the test with CLK2, 0%. Moreover, the “%Inh” value came out at 21% with CLK3 and 19% with CLK4.

For the molecule `Nc1nccc2scc(-c3ccc4c(c3)CCN4C(=O)Cc3cc(F)ccc3F)c12` [GSK2587663], the “%Inh” value came out at 0% with CDK2; 18% with CDK3; 0% in the test on CDK4-cyclinD1; 0% with CDK4-cyclinD3; 0% in the test on CDK4; 0% in the test with CDK5. Also, the “%Inh” value in the test on CDK7 worked out at 0%; in the test on CDK8, 61%; with CDK9, 0%; with CDKL1, 23%; in the test on CDKL2 it was 17%; in the test with CDKL3 it was 0%. The “%Inh” value was found to be 0% with CDKL5; 8% with CHEK1; 10% in the test on CHEK2; 27% with CIT; 24% in the test on CLK1; 0% with CLK2. Besides, the “%Inh” value in the test on CLK3 is on record as 93.5%; in the test on CLK4 it was 19%.

Take `CC(C)(C)OC(=O)NC1CCCN(c2cc(-c3ccc4c(N)n[nH]c4c3)nc(N)n2)C1` (centres unmarked) [GSK2286096]: the “%Inh” value in the test with CDK2, in the test on CDK3, with CDK4-cyclinD1, with CDK4-cyclinD3, in the test with CDK4 and in the test with CDK5 was 0% in each case. Moreover, the “%Inh” value with CDK7 is reported as 0%; with CDK8, 0%; in the test on CDK9 it was 2%; in the test with CDKL1, 0%; in the test with CDKL2, 5%; in the test on CDKL3, 0%. In addition, the “%Inh” value in the test with CDKL5 was 7%; in the test with CHEK1, 0%; in the test on CHEK2, 0%; in the test on CIT, 26%; with CLK1, 55%; in the test on CLK2, 27%. For the same molecule, the figures for the “%Inh” value in the test on CLK3 and with CLK4 were 7% and 16%, respectively.
